Results reported in PubChem BioAssay AID1159580 (chemical genetic matrix, 2015).
Several values for one entry are separate records, joined by “and”; a condition that tells them apart may be missing. Identical values can stand only once. Hit rate of the full screen: of about 5,500 compounds, about 2,000 (36%) were called active. Roughly 18% stayed inconclusive and do not appear here. Rule as the data show it: active = normalized growth mostly below about 0.91 (no sharp cut-off); inconclusive = no clear call, values can overlap the other calls; inactive = mostly above about 0.92. The list shows a part of the results.

Test: chemical genetic growth profiling, strain panel (AID 1159580);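 also: tested at 20 µM; growth read once vehicle control cultures reached saturation at 30 °C; 1 = growth at the plate median or of vehicle wells; lower values mean less growth of the strain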
Conditions: growth OD

Measured: normalized growth

O=C1CCC(N2C(=O)c3ccccc3C2=O)C(=O)N1 (stereo unspecified)
inactive: S. cerevisiae deletion strains, locus YJR075W, strain HOC1, stronger effect = lower value 0.972 and 1.02 | S. cerevisiae deletion strains, locus YKL009W, strain mrt4, stronger effect = lower value 1.03 | S. cerevisiae deletion strains, locus YKL068W, stronger effect = lower value 0.997 | S. cerevisiae deletion strains, locus YKL085W, strain MDH1 (second series), stronger effect = lower value 1.03 | S. cerevisiae deletion strains, locus YKL085W, strain MDH1, stronger effect = lower value 1.03 | S. cerevisiae deletion strains, locus YKL160W, strain elf1, stronger effect = lower value 1 | S. cerevisiae deletion strains, locus YKL190W, strain CNB1, stronger effect = lower value 1.02 | S. cerevisiae deletion strains, locus YKR001C, strain vps1, stronger effect = lower value 0.969 | S. cerevisiae deletion strains, locus YKR026C, strain gcn3, stronger effect = lower value 1.02 | S. cerevisiae deletion strains, locus YKR091W, strain srl3, stronger effect = lower value 1.02 | S. cerevisiae deletion strains, locus YLL001W, strain dnm1, stronger effect = lower value 1.04 | S. cerevisiae deletion strains, locus YLL026W, stronger effect = lower value 1.01 | S. cerevisiae deletion strains, locus YLL041C, strain sdh2, stronger effect = lower value 1.03 | S. cerevisiae deletion strains, locus YLR027C, strain aat2, stronger effect = lower value 1 | S. cerevisiae deletion strains, locus YLR039C, strain RIC1, stronger effect = lower value 1.03 | S. cerevisiae deletion strains, locus YLR058C, strain SHM2, stronger effect = lower value 1.01 | S. cerevisiae deletion strains, locus YLR102C, strain apc9, stronger effect = lower value 0.991 | S. cerevisiae deletion strains, locus YLR113W, strain HOG1, stronger effect = lower value 0.971 | S. cerevisiae deletion strains, locus YLR221C, strain rsa3, stronger effect = lower value 1.03 | S. cerevisiae deletion strains, locus YLR258W, strain gsy2, stronger effect = lower value 1.02 | S. cerevisiae deletion strains, locus YLR262C, strain YPT6 (second series), stronger effect = lower value 1.02 | S. cerevisiae deletion strains, locus YLR262C, strain YPT6, stronger effect = lower value 1.05 | S. cerevisiae deletion strains, locus YLR268W, strain sec22, stronger effect = lower value 0.985 | S. cerevisiae deletion strains, locus YLR320W, strain mms22, stronger effect = lower value 1.03 | S. cerevisiae deletion strains, locus YLR330W, strain CHS5, stronger effect = lower value 1 | S. cerevisiae deletion strains, locus YLR342W, strain FKS1 (second series), stronger effect = lower value 0.991 | S. cerevisiae deletion strains, locus YLR342W, strain FKS1, stronger effect = lower value 1.01 | S. cerevisiae deletion strains, locus YLR357W, strain rsc2, stronger effect = lower value 0.997 | S. cerevisiae deletion strains, locus YLR370C, strain arc18, stronger effect = lower value 1.03 | S. cerevisiae deletion strains, locus YLR371W, strain rom2, stronger effect = lower value 0.983 | S. cerevisiae deletion strains, locus YLR384C, strain iki3, stronger effect = lower value 1.03 | S. cerevisiae deletion strains, locus YLR418C, strain cdc73, stronger effect = lower value 0.977 | S. cerevisiae deletion strains, locus YML016C, strain PPZ1, stronger effect = lower value 1.01 | S. cerevisiae deletion strains, locus YML032C, strain rad52, stronger effect = lower value 0.979 | S. cerevisiae deletion strains, locus YML120C, strain ndi1, stronger effect = lower value 1.04 | S. cerevisiae deletion strains, locus YML124C, strain tub3, stronger effect = lower value 0.988 | S. cerevisiae deletion strains, locus YMR058W, strain fet3, stronger effect = lower value 1.02 | S. cerevisiae deletion strains, locus YMR078C, strain ctf18, stronger effect = lower value 0.998 | S. cerevisiae deletion strains, locus YMR125W, strain sto1, stronger effect = lower value 1.01 | S. cerevisiae deletion strains, locus YMR129W, stronger effect = lower value 1.02 | S. cerevisiae deletion strains, locus YMR205C, strain PFK2, stronger effect = lower value 1.01 | S. cerevisiae deletion strains, locus YMR223W, strain ubp8, stronger effect = lower value 0.981 | S. cerevisiae deletion strains, locus YMR231W, strain pep5, stronger effect = lower value 1.01 | S. cerevisiae deletion strains, locus YMR263W, strain SAP30, stronger effect = lower value 1.02 and 1 | S. cerevisiae deletion strains, locus YMR307W, strain GAS1, stronger effect = lower value 1.01 and 0.996 | S. cerevisiae deletion strains, locus YNL067W, strain RPL9B, stronger effect = lower value 1.02 | S. cerevisiae deletion strains, locus YNL071W, strain lat1, stronger effect = lower value 1.03 | S. cerevisiae deletion strains, locus YNL128W, strain TEP1, stronger effect = lower value 1.02 | S. cerevisiae deletion strains, locus YNL153C, strain GIM3, stronger effect = lower value 1.02 | S. cerevisiae deletion strains, locus YNL175C, strain NOP13, stronger effect = lower value 0.997 | S. cerevisiae deletion strains, locus YNL183C, strain NPR1, stronger effect = lower value 0.927 | S. cerevisiae deletion strains, locus YNL197C, strain WHI3, stronger effect = lower value 0.986 | S. cerevisiae deletion strains, locus YNL209W, strain ssb2, stronger effect = lower value 1.02 | S. cerevisiae deletion strains, locus YNL224C, strain SQS1, stronger effect = lower value 0.991 | S. cerevisiae deletion strains, locus YNL233W, strain BNI4, stronger effect = lower value 1.02 | S. cerevisiae deletion strains, locus YNL248C, strain rpa49, stronger effect = lower value 0.957 | S. cerevisiae deletion strains, locus YNL250W, strain rad50, stronger effect = lower value 1 | S. cerevisiae deletion strains, locus YNL271C, strain bni1, stronger effect = lower value 0.986 | S. cerevisiae deletion strains, locus YNL298W, strain CLA4, stronger effect = lower value 1 | S. cerevisiae deletion strains, locus YNL307C, strain MCK1, stronger effect = lower value 0.987 | S. cerevisiae deletion strains, locus YNL322C, strain KRE1 (second series), stronger effect = lower value 1.02 | S. cerevisiae deletion strains, locus YNL322C, strain KRE1, stronger effect = lower value 1.01 | S. cerevisiae deletion strains, locus YNR049C, strain mso1, stronger effect = lower value 1.01 | S. cerevisiae deletion strains, locus YNR052C, strain pop2, stronger effect = lower value 0.991 | S. cerevisiae deletion strains, locus YOL006C, strain TOP1, stronger effect = lower value 1.01 | S. cerevisiae deletion strains, locus YOL012C, strain htz1 0.819 | S. cerevisiae deletion strains, locus YOL147C, strain pex11, stronger effect = lower value 0.989 | S. cerevisiae deletion strains, locus YOR001W, strain rrp6, stronger effect = lower value 1.01 | S. cerevisiae deletion strains, locus YOR061W, strain CKA2, stronger effect = lower value 1.02 | S. cerevisiae deletion strains, locus YOR069W, strain VPS5, stronger effect = lower value 1.01 | S. cerevisiae deletion strains, locus YOR070C, strain gyp1, stronger effect = lower value 1.02 | S. cerevisiae deletion strains, locus YOR080W, strain dia2, stronger effect = lower value 1.02 | S. cerevisiae deletion strains, locus YOR083W, strain WHI5 (second series), stronger effect = lower value 1.01 | S. cerevisiae deletion strains, locus YOR083W, strain WHI5, stronger effect = lower value 1.01 | S. cerevisiae deletion strains, locus YOR106W, strain vam3, stronger effect = lower value 1.01 | S. cerevisiae deletion strains, locus YOR136W, strain idh2, stronger effect = lower value 0.981 | S. cerevisiae deletion strains, locus YOR144C, strain elg1, stronger effect = lower value 0.998 | S. cerevisiae deletion strains, locus YOR184W, strain ser1, stronger effect = lower value 0.981 | S. cerevisiae deletion strains, locus YOR231W, strain MKK1, stronger effect = lower value 0.976 | S. cerevisiae deletion strains, locus YOR265W, strain rbl2, stronger effect = lower value 1.01 | S. cerevisiae deletion strains, locus YOR270C, strain vph1, stronger effect = lower value 1.04 | S. cerevisiae deletion strains, locus YOR290C, strain snf2, stronger effect = lower value 1.01 | S. cerevisiae deletion strains, locus YOR316C, strain cot1, stronger effect = lower value 0.997 | S. cerevisiae deletion strains, locus YPL051W, strain arl3, stronger effect = lower value 1 | S. cerevisiae deletion strains, locus YPL055C, strain LGE1, stronger effect = lower value 1.05 | S. cerevisiae deletion strains, locus YPL078C, strain atp4, stronger effect = lower value 1.01 | S. cerevisiae deletion strains, locus YPL106C, strain sse1, stronger effect = lower value 1.03 | S. cerevisiae deletion strains, locus YPL240C, strain hsp82, stronger effect = lower value 1.02 | S. cerevisiae deletion strains, locus YPL241C, strain CIN2, stronger effect = lower value 1.01 | S. cerevisiae deletion strains, locus YPL256C, strain CLN2, stronger effect = lower value 0.968 | S. cerevisiae deletion strains, locus YPR119W, strain clb2, stronger effect = lower value 0.979 | S. cerevisiae deletion strains, locus YPR141C, strain kar3, stronger effect = lower value 0.988 | S. cerevisiae deletion strains, locus YPR163C, strain tif3, stronger effect = lower value 0.998 | S. cerevisiae deletion strains, locus YPR167C, strain met16, stronger effect = lower value 0.99 | S. cerevisiae deletion strains, strain wtn01, stronger effect = lower value 0.983 | S. cerevisiae strains, strain wild type, stronger effect = lower value 1.01
